Data on nine molecules can be found in PubChem BioAssay (EPA / NIEHS).

Assay [1] in a line: APR_HepG2_CellCycleArrest_1hr: Apredica 1-hour HepG2 Assay for Cell Cycle Arrest (AID 2282666). Conditions: high-content imaging, actives raise or lower the signal. In a few lines: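 HepG2 cells exposed for 1 h to 0.39–200 uM compound (0.5% DMSO). Fixed, Hoechst-stained nuclei imaged by ArrayScan; DNA content quantified by Cell Cycle analysis; bidirectional fit against DMSO.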

Assay [2] is described as follows: ACEA_ER_80hr: ACEA Biosciences xCELLigence Real-Time Cell Analysis on Estrogen Receptor Agonism for Proliferation (AID 2282667; active means hit-call score of the fitted dose curve at least 0.9, where 1 is the maximum). The conditions noted are these: T47D proliferation, impedance (xCELLigence), 80 h. In a few lines: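 Real-time impedance growth kinetics of human T-47D breast cells read 80 h after dosing, gain-of-signal fitted relative to DMSO. Compounds: 1:4 serial series, top final concentration 100 uM, n = 2.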

A short description of assay [3]: APR_HepG2_MicrotubuleCSK_1hr: Apredica 1-hour HepG2 Assay for Microtubule CSK Stabilty (AID 2282669). Conditions: HepG2 microtubule cytoskeleton imaging, actives raise or lower the signal. In a few lines:
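HepG2 cells exposed 1 h to 0.39–200 uM compound (0.5% DMSO, duplicates), then formaldehyde-fixed, permeabilized and immunostained for alpha-tubulin with Hoechst nuclei. Imaged by ArrayScan high-content analysis; bidirectional fit versus DMSO.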

The nature of assay [4]: APR_HepG2_p53Act_1hr: Apredica 1-hour HepG2 Assay for p53 Activation (AID 2282671). The conditions noted are these: high-content imaging, actives raise or lower the signal. In a few lines:
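HepG2 cells treated 1 h with compound at 0.39–200 uM (10 concentrations, duplicate) in 0.5% DMSO. Formaldehyde-fixed, permeabilised cells immunostained for p53 with Hoechst 33342; high-content imaging, bidirectional fit versus DMSO.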

Assay [5] can be described thus: APR_HepG2_MitoticArrest_1hr: Apredica 1-hour HepG2 Assay for Mitotic Arrest (AID 2282672). Conditions: high-content imaging, actives raise or lower the signal. In short, it runs like this: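 HepG2 cells exposed 1 hr to compounds at 0.39–200 uM (0.5% v/v DMSO final), then fixed in 3.7% formaldehyde and immunostained for phospho-histone H3 with Hoechst 33342. Mitotic arrest scored by automated fluorescence imaging, fitted bidirectionally versus DMSO.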

The nature of assay [6]: APR_HepG2_P-H2AX_1hr: Apredica 1-hour HepG2 Assay for H2AX Phosphorylation (AID 2282673). The conditions noted are these: high-content imaging, actives raise or lower the signal. In a few lines:
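HepG2 dosed 1 hr at 0.39-200 uM (0.5% DMSO final), duplicate. Fixed in 3.7% formaldehyde, Triton permeabilized, immunostained for phospho-histone H2A.x (1:200) with Hoechst 33342; ArrayScan 20x imaging, bidirectional fit vs DMSO.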

Assay [7] is described as follows: APR_HepG2_MitoMass_1hr: Apredica 1-hour HepG2 Assay for Mitochondrial Mass (AID 2282674). Conditions: high-content imaging, actives raise or lower the signal. In short, it runs like this: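 HepG2 cells dosed 1 hr with 0.39-200 uM compound (0.5% DMSO), duplicate wells. Mitochondria stained with 250 nM MitoTracker Red CMXRos for 30 min before formaldehyde fixation, imaged at 20x by ArrayScan; bidirectional fit versus DMSO.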

A short description of assay [8]: APR_HepG2_MitoMembPot_1hr: Apredica 1-hour HepG2 Assay for Mitochondrial Membrane Potential (AID 2282675). Conditions: imaging, actives raise or lower the signal. In a few lines:
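HepG2 cells dosed 1 hour with 0.39–200 uM compound in duplicate, 0.5% DMSO final. MitoTracker Red CMXRos (250 nM, 30 min) loaded before formaldehyde fixation; fluorescence quantified by high-content imaging, bidirectional fitting versus DMSO.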

Assay [9] can be described thus: APR_HepG2_CellCycleArrest_24hr: Apredica 24-hour HepG2 Assay for Cell Cycle Arrest (AID 2282905).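 Further: cell cycle arrest scored as ratio of 2N to 4N nuclear DNA content.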 The conditions noted are these: imaging, actives raise or lower the signal. In a few lines: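 Cell cycle arrest is scored from nuclear DNA content measured by high-content imaging of Hoechst 33342-stained HepG2 cells following 24-hour treatment at ten concentrations up to 200 uM, with DMSO as baseline.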

A short description of assay [10]: APR_HepG2_NuclearSize_24hr: Apredica 24-hour HepG2 Assay for Nuclear Size (AID 2282907). The conditions noted are these: high-content imaging, actives raise or lower the signal. In a few lines: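 Compounds in DMSO (final 0.5%) were added to human HepG2 hepatoma cells at ten concentrations up to 200 uM for 24 hr. Fixed nuclei were stained with Hoechst 33342, and nuclear diameter was quantified from automated images.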

A short description of assay [11]: APR_HepG2_CellLoss_24hr: Apredica 24-hour HepG2 Assay for Cell Loss (AID 2282908).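 On AC50: fit in both directions so a hit may be cell loss or gain.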 The conditions noted are these: high-content imaging. In short, it runs like this:
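Cell number is quantified by fluorescence imaging of Hoechst 33342-stained nuclei following dosing at 0.39–200 uM in 0.5% DMSO. Curves are fitted in both directions from the DMSO baseline.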

Assay [12] in a line: APR_HepG2_MicrotubuleCSK_24hr: Apredica 24-hour HepG2 Assay for Microtubule CSK Stabilty (AID 2282909). Conditions: HepG2 microtubule cytoskeleton imaging, actives raise or lower the signal. In a few lines: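 Steps: dose HepG2 for 24 h (0.39–200 uM, 0.5% DMSO); fix 30 min in 3.7% formaldehyde at room temperature; permeabilize; stain alpha-tubulin 60 min; image microtubule cytoskeleton at 20x. Signal change fitted in both directions relative to DMSO.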

Assay [13] can be described thus: APR_HepG2_MitoticArrest_24hr: Apredica 24-hour HepG2 Assay for Mitotic Arrest (AID 2282910). The conditions noted are these: high-content imaging, actives raise or lower the signal. In short, it runs like this: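 Compounds are dosed onto HepG2 cells across ten concentrations up to 200 uM for 24 hr. Cells are then fixed in 3.7% formaldehyde, permeabilised, and labelled for phospho-histone H3 and nuclei; images are scored by cell cycle analysis and fitted bidirectionally relative to DMSO.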

Assay [14] in a line: APR_HepG2_MitoMembPot_24hr: Apredica 24-hour HepG2 Assay for Mitochondrial Membrane Potential (AID 2282911). Conditions: imaging, actives raise or lower the signal. In short, it runs like this: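 Mitochondrial membrane potential imaged via MitoTracker Red CMXRos (250 nM, 30 min pre-fixation) in fixed HepG2 cells with Hoechst nuclear identification. Ten concentrations 0.39–200 uM, 24 h treatment, 0.5% DMSO; CCCP as positive control.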

Assay [15] is described as follows: APR_HepG2_p53Act_24hr: Apredica 24-hour HepG2 Assay for p53 Activation (AID 2282913).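 Further: p53 protein immunofluorescence averaged per cell in HepG2 with Hoechst nuclei.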 Conditions: high-content imaging, actives raise or lower the signal. In short, it runs like this:
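Fluorescence imaging of formaldehyde-fixed HepG2 cells labelled for p53 and with Hoechst, 24 h after dosing (0.39–200 uM, duplicate wells, 0.5% v/v DMSO). Signal fitted in both directions relative to DMSO.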

Assay [16] is described as follows: APR_HepG2_CellCycleArrest_72hr: Apredica 72-hour HepG2 Assay for Cell Cycle Arrest (AID 2282914). The conditions noted are these: high-content imaging, actives raise or lower the signal. In short, it runs like this: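 Read-out: nuclear DNA content from Hoechst 33342 high-content imaging (20x, six fields/well) after 3.7% formaldehyde fixation, fitted bidirectionally against DMSO. Treatment was 72 h in HepG2, ten concentrations 0.39–200 uM, duplicate, 0.5% DMSO.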

Assay [17] is described as follows: APR_HepG2_NuclearSize_1hr: Apredica 1-hour HepG2 Assay for Nuclear Size (AID 2282670). Conditions: high-content imaging, actives raise or lower the signal. In a few lines:
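HepG2 cells dosed 1 hr with 0.39–200 uM compound (0.5% DMSO), formaldehyde-fixed, Hoechst 33342-stained and imaged at 20x; nuclear diameter from nuclear stain, fitted bidirectionally against DMSO.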

A short description of assay [18]: APR_HepG2_MitoMass_24hr: Apredica 24-hour HepG2 Assay for Mitochondrial Mass (AID 2282912). The conditions noted are these: high-content imaging, actives raise or lower the signal. In short, it runs like this:
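The liver line HepG2 was dosed in duplicate across a 0.39–200 uM series, with final DMSO held at 0.5% v/v, and harvested at 24 hr. High-content imaging measured mitochondrial dye staining.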

The nature of assay [19]: APR_HepG2_StressKinase_1hr: Apredica 1-hour HepG2 Assay for Stress Kinase (AID 2282906). Conditions: HepG2 stress kinase (phospho-c-Jun) imaging, actives raise or lower the signal. In a few lines:
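HepG2 cells dosed 0.39-200 uM (0.5% DMSO) for 1 h, then formaldehyde-fixed. Stress kinase read by phospho-c-Jun immunofluorescence using high-content imaging; bidirectional fit vs DMSO.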

Results filed as inconclusive are left out. Activity calls are given as the source filed them. How the source made its calls, unless noted: active means hit-call score of the fitted dose curve at least 0.9, where 1 is the maximum; inactive means score below 0.9.

In general, AC50 refers to the concentration at which the activity in the assay is half-maximal. Turning to `COP(=S)(OC)SCn1nnc2ccccc2c1=O`, the call in assay [1], in [2], in assay [3], in [4], in assay [5] and in assay [6] was inactive. Moreover, the outcome in assay [7], in assay [8], in [9], in assay [10], in assay [11] and in assay [12] was inactive. For the same molecule, the molecule was called inactive in assay [13], in [14] and in [15]. Moreover, the AC50 in assay [16] was 100 µM (active).

For the molecule `CCCCOCN(C(=O)CCl)c1c(CC)cccc1CC`, the outcome in assay [1], in assay [2], in assay [3], in [17], in assay [4] and in assay [5] was inactive. For the same molecule, the result in [6], in assay [9], in [10], in assay [13], in [14] and in assay [18] was inactive. The outcome in assay [15] and in assay [16] was inactive. In addition, the AC50 was 35.3 µM (active) in assay [11] and 31.2 µM (active) in assay [12].

`COC(=O)NC(=S)Nc1ccccc1NC(=S)NC(=O)OC`: the call in assay [1], in [2], in assay [3], in assay [4], in [5] and in [6] was inactive. The result in [9], in assay [19], in [10], in [11], in [13] and in assay [15] was inactive. In addition, the AC50 in [12] is 28.6 µM (active); in [14], 26 µM (active); in assay [16], 100 µM (active).

For the molecule `CCNP(=S)(OC)O/C(C)=C/C(=O)OC(C)C` (configuration not stated), the result in assay [1], in [2], in assay [3], in assay [4], in assay [5] and in assay [6] was inactive. For the same molecule, the call in assay [7], in assay [9], in [19], in assay [10], in assay [11] and in [12] was inactive. Moreover, the call in assay [13], in assay [14], in [18] and in assay [15] was inactive.

Turning to `CNC(=O)N(C)c1nnc(C(C)(C)C)s1`, the call in assay [1], in assay [2], in assay [3], in [4], in assay [5] and in [6] was inactive. Moreover, the result in assay [9], in assay [10], in assay [11], in assay [12], in [13] and in [14] was inactive. For the same molecule, the result in [15] and in assay [16] was inactive.

Turning to `CCCCC(O)(Cn1cncn1)c1ccc(Cl)cc1Cl` (configuration not stated), the molecule was called inactive in assay [1], in assay [2], in assay [3], in assay [4], in [5] and in [6]. Besides, the molecule was called inactive in assay [9], in assay [19], in [10], in [13], in [14] and in assay [18]. The molecule was classed as inactive in assay [16]. Moreover, the AC50 in assay [11] is 88 µM (active); in assay [12] it was 103 µM (active); in assay [15], 105 µM (active).

As for `O=C(O)c1c(Cl)ccc2cc(Cl)cnc12`, the outcome in assay [1], in assay [2], in assay [3], in [5], in [6] and in assay [7] was inactive. The outcome in [9], in assay [19], in assay [10], in assay [11], in [12] and in [13] was inactive. The call in [14] was inactive.

For the molecule `O=P(O)(O)CCCl`, the AC50 in assay [1] was 0.0713 µM (active). The outcome in [2], in assay [3], in assay [17], in assay [4], in assay [5] and in assay [6] was inactive. Moreover, the molecule was called inactive in [7], in [9], in [19], in [10], in assay [11] and in assay [12]. For the same molecule, the molecule was called inactive in assay [13], in [14] and in [15].

On to `COC(=O)N(C(=O)N1CO[C@@]2(C(=O)OC)Cc3cc(Cl)ccc3C2=N1)c1ccc(OC(F)(F)F)cc1`, for which the call in assay [1], in assay [2], in [3], in [4], in assay [5] and in assay [6] was inactive. For the same molecule, the result in assay [7], in assay [9], in assay [19], in [10], in assay [11] and in [12] was inactive. For the same molecule, the molecule was called inactive in [13], in assay [14] and in [15].
